From the emibetuzumab library of Makowski et al. (2022)
This is one part of the list. How many sequences the whole screen found active is unknown.

B1: VH:VL chains; a variant is named by its letters at X, in order (parent)
chain 1: QVQLVQSGAEVKKPGASVKVSCKASGYTFTDYXMHWVRQAPGQGLEWMGXVNPNXXXTTYNQKFEGRVTMTTDTSTSTAYMELRSLRSDDTAVYYCARXNXLDXWGQGTTVTVSS
chain 2: DIQMTQSPSSLSASVGDRVTITCSVSSSVSSIYLHWYQQKPGKAPKLLIYSTSNLASGVPSRFSGSGSGTDFTLTISSLQPEDFATYYCQVYSGYPLTFGGGTKVEIK

Variants of: B1
Assay: yeast display scFab, FACS + sequencing
Conditions: with MET
In short: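 Heavy-chain CDR mutant scFab yeast surface library, enriched by two magnetic rounds on HGFR-Fc-coated Protein A beads and then by FACS. Cells were labelled with 1 nM HGFR-Fc in PBSB with 1% milk and anti-Myc for 3 h at room temperature, and the top 50% antigen-positive cells were gated. Round-3 sorted and input populations were deep sequenced in two replicates. Antigen binding call: positive if a sequence occurred in both antigen-positive samples, negative if it occurred only in input.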

| Variant | antigen binding call |
| --- | --- |
| YRKGGSAA | binds |
| YRKGSSAA | binds |
| VAEEDAGY | no binding |
| DARGAYLV | no binding |
| YTGTSAGV | no binding |
| YRGKAFGV | binds |
| YRGKAAGV | binds |
| YRAGDFGV | no binding |
| VKAASAVY | no binding |
| YKARGAVY | binds |
| FRARGAAY | binds |
| VRARGAAD | binds |
| VTGTGAAD | no binding |
| YRARGAAY | binds |
| YKGRSAVY | no binding |
| VAEGDAAD | no binding |
| DRRANFLY | no binding |
| DREEGDGS | no binding |
| VRARGAAY | binds |
| YKARGAAY | binds |
| VEGTSAAY | no binding |

| Variant | antigen binding call |
| --- | --- |
| DKATGDAY | no binding |
| FRRTDFVA chain 1 C22Y | no binding |
| ARRRGSAA | binds |
| ARGRGSAA | binds |
| ARGRSDVA | no binding |
| ARGRGSVA | binds |
| AETKGAAA | no binding |
| AEEEGSAA | no binding |
| ARRRGAAA | binds |
| ARKTGAGA | no binding |
| VETTDSWV | no binding |
| VAERSFGV | no binding |
| VEEAAAGV | no binding |
| FTRESFAA | no binding |
| ARAGDAVA | no binding |
| ARAGSAWA | no binding |
| ARAGGAAA | binds |
| YKGKGFGF | no binding |
| SKGRGAGS | binds |
| YKGKGSGF | binds |
| SKGKGAGF | binds |

| Variant | antigen binding call |
| --- | --- |
| SKGKGAGD | binds |
| YKGKGAGF | binds |
| DAGKGAGD | no binding |
| SKGRSDVF | no binding |
| DGEGGDWD | no binding |
| VGRTSFGF | no binding |
| YKAGGFWF | no binding |
| YKGKGSLF | binds |
| YKAGGSLF | binds |
| VKGRADWF | no binding |
| VTGEDDVV | no binding |
| VKGRADAV | no binding |
| SRGRGSLS | binds |
| SRGRGVLV | no binding |
| AATTDSSS | no binding |
| ARGRGSSS | binds |
| SAGRGDGS | no binding |
| SGTADSSS | no binding |
| SRGRGSSS | binds |
